According to PubChem BioAssay (NCI):
About 79,000 compounds went through this panel and 15% of them were active in at least one assay; those are over-represented in the sample as a whole. Cut-off read from the data, not from the text of the source: active = growth inhibition above about 70%; inactive = the rest.

Assays:
[1] = NCI Yeast Anticancer Drug Screen. Data for the rad50 strain (AID 155);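 note: 0% = growth of vehicle-only cultures of the same strain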; conditions: S. cerevisiae rad50 strain growth inhibition; at 50.0 µM; stronger effect = higher value
In short: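 Vehicle-treated cultures provide the reference for the growth inhibition reported for compound-exposed, repair-deficient yeast.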

[2] = NCI Yeast Anticancer Drug Screen. Data for the mec2-1 strain (AID 157); conditions: S. cerevisiae mec2-1 strain, at 50.0 µM, stronger effect = higher value
In short: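 Readout is yeast growth inhibition, normalised to vehicle-treated controls, in the mec2-1 strain exposed to compound.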

[3] = NCI Yeast Anticancer Drug Screen. Data for the sgs1 mgt1 strain (AID 161);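 note: 0% = growth of cultures given vehicle only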; conditions: S. cerevisiae sgs1 mgt1 strain, at 50.0 µM, stronger effect = higher value
In short: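 Growth of a repair-deficient yeast mutant was monitored after compound treatment and expressed as inhibition relative to vehicle-treated cultures.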

[4] = NCI Yeast Anticancer Drug Screen. Data for the cln2 rad14 strain (AID 165);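 note: 0% = growth equal to vehicle treated cultures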; conditions: S. cerevisiae cln2 rad14 strain, at 50.0 µM, stronger effect = higher value
In short: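 Relative to vehicle controls, growth inhibition of compound-treated cln2 rad14 yeast was recorded.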

[5] = NCI Yeast Anticancer Drug Screen. Data for the bub3 strain (AID 167); conditions: S. cerevisiae bub3 mutant strain, at 50.0 µM, stronger effect = higher value
In short: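 Mutant yeast screening strain plus compound; vehicle-treated cultures serve as the 0% inhibition reference.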

[6] = NCI Yeast Anticancer Drug Screen. Data for the mlh1 rad18 strain (AID 175); conditions: S. cerevisiae mlh1 rad18 strain growth inhibition; at 50.0 µM; stronger effect = higher value
In short: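 Test agents were incubated with a yeast strain of defined genotype (DNA damage repair defect). Inhibition of growth was derived by comparison with vehicle-exposed cultures.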

Measured: growth inhibition

O=C(c1ccc(C2CCCCC2)cc1)C(C(c1ccccc1)N1CCOCC1)N1CCOCC1 (stereo not given)
inactive: [1] -54.7% | [2] -16.6% | [3] -19.9% | [4] -10.6% | [5] -3.75% | [6] 23.9%

COc1cc(OC)c(NC(=O)C(Cl)(Cl)Cl)cc1Cl
inactive: [1] 4% | [2] 42% | [3] 5.9% | [4] -17.4% | [5] 30.9% | [6] 27.4%

CNC(=O)NCCCC(NC(C)=O)C(=O)NCc1ccccc1 (stereo not given)
inactive: [1] -19% | [2] -16.7% | [3] -16.2% | [4] 6.4% | [5] -12.5% | [6] 4.7%

CC(=O)c1c(C)[nH]c(C(=O)O)c1C
inactive: [1] 24.7% | [2] 4.3% | [3] 8.75% | [4] -14.4% | [5] 5.35% | [6] 16.6%

O=C1OC(c2ccc(Cl)c3ccccc23)c2ccccc21 (stereo not given)
inactive: [1] 58.6% | [2] 19.2% | [3] 34.4% | [4] 28.6% | [5] 12.8% | [6] 43.3%

Cc1ccccc1N=C(N)Nc1ccccc1C
inactive: [1] -25.5% | [2] -29.9% | [3] -44.3% | [4] 5.7% | [5] -38.7% | [6] -52.4%

Cc1ccc(S(=O)(=O)OC2C(CI)OCOC(CI)C2OS(=O)(=O)c2ccc(C)cc2)cc1 (stereo not given)
inactive: [1] -1.05% | [2] -7.3% | [3] -6.3% | [4] -20.4% | [5] -21.6% | [6] -14.8%

Cc1c(C)c(C)c(CN2CC(=O)c3ccccc3C2=O)c(C)c1C
inactive: [1] 18% | [2] 13.7% | [3] 4% | [4] 14.1% | [5] 10.6% | [6] 15.5%

C=CCNC(=O)c1ccccc1OCC(=O)O
inactive: [1] -12.7% | [2] -37.3% | [3] -8.75% | [4] -8.1% | [5] -29.1% | [6] 1.4%

COc1cc(O)c(C(C)c2ccccc2)cc1N=O (stereo not given)
inactive: [1] -9.45% | [2] -11.6% | [3] -4.4% | [4] 4.15% | [5] 11.8% | [6] -6.15%

Cn1c([N+](=O)[O-])cnc1/C=C1\CCc2cc(OCCN3CCCC3)ccc2C1=O
inactive: [1] 30.4% | [2] 24.3% | [3] 36.4% | [4] 21.6% | [5] -2% | [6] 38.3%

CC(O)(c1ccccc1)C1CC1 (stereo not given)
inactive: [1] -1.55% | [2] -29.2% | [3] -16.7% | [4] -0.65% | [5] -16.1% | [6] -4.05%

Cc1ccc(S(=O)(=O)N(C)c2cc(Cl)c(C(=O)O)cc2Cl)cc1
inactive: [1] -0.7% | [2] -14.9% | [3] 5.85% | [4] 4.05% | [5] -14.3% | [6] 15.1%

COc1ccc(CC(N)C(=O)NC2C(CO)OC(n3cnc4c(N)ncnc43)C2O)cc1 (stereo not given)
inactive: [1] 5.65% | [2] -28.6% | [3] -1.6% | [4] -74.3% | [5] -0.25% | [6] -12.8%

COc1ccc(NC=O)c(C(=O)CCNC(C)=O)c1
inactive: [1] -14.9% | [2] -20.2% | [3] -13.4% | [4] -6.8% | [5] -16.3% | [6] -51.2%

O=C(O)CCC(=O)c1ccc2c3c(cccc13)CC2
inactive: [1] 22.6% | [2] 0.9% | [3] 15.2% | [4] 46% | [5] 21.5% | [6] 36%

N=C1C(=O)C(=N)c2ccccc2-c2ccccc21
inactive: [1] -31% | [2] -48.8% | [3] -14.7% | [4] -0.05% | [5] -36.6% | [6] -23.9%

COC(=O)C1C2OC(C(Br)C2Br)C1C(=O)O (stereo not given)
inactive: [1] -6.2% | [2] 2.2% | [3] 7.1% | [4] 2.2% | [5] 9.95% | [6] 3.8%

CC(=O)c1c(-c2nc(=S)[nH]c(C)c2C(C)=O)nc(=S)[nH]c1C
inactive: [1] 15.1% | [2] 9.95% | [3] 6.3% | [4] 0.45% | [5] -1.45% | [6] 16.8%

CC(=O)Oc1cccn2c(C(=O)C(=O)c3ccc4c(OC(C)=O)cccn34)ccc12
inactive: [1] 5.15% | [2] 1.8% | [3] -12.9% | [4] -0.55% | [5] -4.85% | [6] 14.7%
